15-hLO-2 inh: inhibitors of human 15-lipoxygenase 2 (ALOX15B) | 110,000 compounds, 0.56% hits | AID 881 | Potency, µM (highest dose often 57.1 µM), usual class: inhibitors | purified 15hLO-2, xylenol orange hydroperoxide absorbance; further: nearly all actives have a fitted effect of over 60% in size
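Purified human 15hLO-2 (50 nM final) preincubated with compounds 15 min at room temperature in 25 mM Hepes pH 7.5, 0.01% Triton X-100, then 45 uM arachidonic acid added for 90 min; hydroperoxide detected via ferrous/xylenol orange, 573/405 nm absorbance ratio.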
12-hLO inh: 12-hLO (ALOX12) enzyme inhibition | P18054 | purified 12-hLO, xylenol orange hydroperoxide absorbance | Potency, µM (series often up to 57.1 µM), actives largely listed as inhibitors | 150,000 compounds, 0.12% hits | AID 1452; further: nearly all actives have a fitted effect of over 55% in size
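Purified human 12hLO (150 nM final) was preincubated with compounds for 15 min at room temperature in 25 mM Hepes pH 7.0, 0.01% Triton X-100, then reacted with 40 uM arachidonic acid for 30 min. Hydroperoxide was detected with ferrous iron/xylenol orange.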
HPGD block: inhibitors of human 15-hydroxyprostaglandin dehydrogenase (HPGD) | P15428 | purified HPGD, NADH fluorescence kinetic, PGE2 substrate | Potency, µM, most hits filed as inhibitors | 150,000 compounds, 4.3% hits; active means well fitted inhibition curve with a large enough effect, not every such curve was filed as active; inconclusive means small, poorly fitted or top-dose-only effect, or another doubt; inactive means no such curve, though single readings can be large or run the other way
Target sequence (P15428 whole entry, looked up): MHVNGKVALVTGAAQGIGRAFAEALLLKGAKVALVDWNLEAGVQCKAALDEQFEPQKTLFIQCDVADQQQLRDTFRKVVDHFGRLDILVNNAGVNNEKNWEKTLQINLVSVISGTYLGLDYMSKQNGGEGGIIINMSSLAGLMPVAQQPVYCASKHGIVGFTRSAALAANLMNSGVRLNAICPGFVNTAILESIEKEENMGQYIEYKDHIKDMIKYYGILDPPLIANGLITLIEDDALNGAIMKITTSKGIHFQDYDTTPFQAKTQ
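20 nM HPGD preincubated 15 min at room temperature with compound in 50 mM Tris-HCl pH 8, 0.01% Tween 20. Started with 1 mM NAD+ and 30 uM prostaglandin E2; NADH fluorescence (360/450 nm) read 5 times over 30-s intervals, last minus first.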
IMPase Li cell: cell-permeable IMPase inhibitors with lithium potentiation. CHO-M1 cells, IP1 TR-FRET (IP-One), carbachol + lithium. Potency, µM (highest dose often 59.4 µM), most hits filed as inhibitors. 210,000 compounds, 0.35% hits. AID 1457;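 further: IP1 builds up when IMPase is blocked and the TR-FRET signal falls; nearly all actives have a fitted effect of over 50% in size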
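CHO cells stably expressing M1 receptor (2000/well) were cultured 16–30 h, then exposed to compounds with a small lithium addition for 30 min at 37C. IP1 was measured by TR-FRET competition; AC50 from Hill fits.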
PNC inhibitor: inhibitors of perinucleolar compartment assembly | PC3M PTB-GFP, PNC prevalence imaging, 16 h; stronger effect = lower value | activity change (PNC), negative = inhibition, % at 10 µM | 140,000 compounds, 3.1% hits | AID 2417;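 active means readout at or below -70, meaning at least 70% loss of cells showing the perinucleolar compartment, a nuclear body marking cancer cells; inconclusive means readout between -30 and a set limit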
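Read-out is percentage of cells bearing a perinucleolar compartment, from automated 20x imaging of fixed, Hoechst-stained PC3M PTB-GFP cells. Cells were seeded 4 h, then exposed 16 h to compound (23 nl of library stock) in duplicate plates.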
IMPase cell inh: cell-permeable inhibitors of inositol monophosphatase (IMPase); CHO-M1 cells, IP1 accumulation, HTRF TR-FRET ratio; inhibition (IP1 accumulation), % at 46.1 µM; 120,000 tested, under 10 active; active means well fitted curve in the direction sought with a large enough effect in the signal ratio, not every such curve was filed as active; inconclusive means small, poorly fitted or top-dose-only effect, or a change in a side signal; inactive means no such curve, though single readings can be large or run the other way; the % refers to the signal ratio;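 further: cells stimulated with carbachol in lithium chloride buffer; higher means more IMPase inhibition seen as more IP1 and lower FRET ratio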
Target sequence (P97697 whole entry, looked up): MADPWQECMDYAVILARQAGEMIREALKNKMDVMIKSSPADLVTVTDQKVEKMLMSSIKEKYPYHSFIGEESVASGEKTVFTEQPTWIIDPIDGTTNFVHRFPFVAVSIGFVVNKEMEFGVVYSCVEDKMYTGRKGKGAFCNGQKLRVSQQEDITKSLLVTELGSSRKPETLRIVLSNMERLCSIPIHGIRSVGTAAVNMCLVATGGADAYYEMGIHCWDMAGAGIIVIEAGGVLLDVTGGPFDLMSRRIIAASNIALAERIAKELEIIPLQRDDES
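CHO-M1, 2000 cells/well, cultured 16–30 h; cpd up to 46 uM; carbachol (50 uM solution, stimulation buffer w/ 50 mM LiCl, pH 7.4), 30 min 37C; IP-One TR-FRET, 10 min RT; Ex 320/Em 665, 620; Hill-fit AC50.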
Each line names hits and unclear results; the compound was inactive in the other large screens; ! = not active in a repeat. The list is not random: actives were taken first. Their share in the collection is about 5.4%. Unless noted, the call rests on the fitted dose curve; in most records, active means well fitted curve in the direction sought with a large enough effect; inconclusive means small, poorly fitted or top-dose-only effect, or another doubt; inactive means no such curve, though single readings can be large; an effect the other way counts as inactive or inconclusive.

O=C(Cc1ccccc1)NC(Oc1ccccc1Cl)C(Cl)(Cl)Cl (stereo unspecified)	HPGD block inconclusive (no result: 15-hLO-2 inh, IMPase cell inh)
Cc1ccc(/C=C2\C(=O)NC(=O)N(CCc3ccc(F)cc3)C2=O)s1	none (no result: 15-hLO-2 inh, 12-hLO inh, HPGD block, PNC inhibitor, IMPase cell inh)
Cc1nn(-c2ccccc2)c2c1C(c1ccc(F)cc1F)C(C#N)=C(N)O2 (stereo unspecified)	HPGD block 28µM, PNC inhibitor inconclusive
CCCN1CCc2cccc3c2[C@@H]1Cc1ccc(O)c(O)c1-3	15-hLO-2 inh inconclusive, 12-hLO inh inconclusive (no result: HPGD block, IMPase Li cell, PNC inhibitor)
CCCCC/C=C\C/C=C\C/C=C\C/C=C\CCCC(=O)NCC(=O)O	15-hLO-2 inh 10µM!, HPGD block 28µM! (no result: PNC inhibitor)
COC(=O)CSc1n[nH]c(=S)s1	HPGD block 40µM (no result: 15-hLO-2 inh, IMPase cell inh)
O=C(c1cc(-c2ccccc2)on1)N1CCC2(CC1)OCCO2	none (no result: 15-hLO-2 inh, 12-hLO inh, HPGD block, PNC inhibitor, IMPase cell inh)
CCC(C=C[C@@H]1OC(=O)C=C[C@H]1C)=C[C@H](C)CC=CC(C)=C[C@@H](C)C(=O)[C@@H](C)[C@H](O)[C@@H](C)CC(C)=CC(=O)O	15-hLO-2 inh inconclusive (no result: PNC inhibitor, IMPase cell inh)
CNc1ccc2oc(C[C@@H]3OC4(CC[C@@H]3C)O[C@H]([C@@H](C)C(=O)c3ccc[nH]3)[C@H](C)C[C@H]4C)nc2c1C(=O)O (stereo partly specified)	none (no result: 15-hLO-2 inh, 12-hLO inh, HPGD block, PNC inhibitor, IMPase cell inh)
C=CCN1CC[C@]23c4c5ccc(O)c4O[C@@H]2/C(=N/NC(=O)c2ccccc2)CC[C@@]3(O)[C@H]1C5	none (no result: HPGD block, IMPase Li cell, PNC inhibitor)
NS(=O)(=O)C[C-]1C=C[CH]([Sb-]([Cl])([Cl])([Cl])([Cl])[Cl])C=C1.c1ccncc1 (stereo unspecified)	none (no result: PNC inhibitor, IMPase cell inh)
CCCCN1C(=O)NC(=O)/C(=C/c2cnc(SC)nc2)C1=O	HPGD block 20µM
CC(C)(C)NC[C@H](O)c1ccccc1Cl	none (no result: HPGD block, IMPase Li cell, PNC inhibitor)
CCOC(=O)c1ccc(N=Cc2c(O)n(-c3ccc(OC)cc3)c(=S)[nH]c2=O)cc1	none (no result: 15-hLO-2 inh, 12-hLO inh, HPGD block, PNC inhibitor, IMPase cell inh)
Cc1ccc(/C=C2/C(=O)NC(=O)N(CCc3ccc(F)cc3)C2=O)s1	HPGD block 7.08µM, PNC inhibitor inconclusive (no result: 15-hLO-2 inh, IMPase cell inh)
CN1CCN(c2ccc(S(=O)(=O)C(F)(F)F)cc2[N+](=O)[O-])CC1	PNC inhibitor -98 (no result: 15-hLO-2 inh)
O=C1C(Cl)=C(N2CCCCCC2)C(=O)N1c1ccccc1	HPGD block 15.8µM, PNC inhibitor inconclusive
Oc1c(Br)c(Br)c(Br)c(Br)c1Br	HPGD block 10µM (no result: PNC inhibitor, IMPase cell inh)
CCCCC/C=C\C/C=C\C/C=C\C/C=C\CCCC(=O)NCCCC(=O)O	15-hLO-2 inh inconclusive (no result: PNC inhibitor, IMPase cell inh)
C/C(=N\Nc1ccccc1)c1c(O)n(Cc2ccccc2)c(=O)[nH]c1=O	HPGD block 28.2µM (no result: 15-hLO-2 inh)
C[C@@H]1O[C@H]1P(=O)(O)O	12-hLO inh inconclusive (no result: HPGD block, IMPase Li cell, PNC inhibitor)
Cc1ccc(/C=C2/C(=O)NC(=O)N(CC3CCCO3)C2=O)s1 (stereo unspecified)	HPGD block 14.1µM (no result: 15-hLO-2 inh, IMPase cell inh)
Nc1c(C(=O)Nc2ccc([As](=O)(O)O)cc2)cnc2nnnn12	none (no result: PNC inhibitor, IMPase cell inh)
CN1CCN(Cc2ccccc2Sc2ccccc2)CC1	PNC inhibitor -86 (no result: 15-hLO-2 inh, IMPase cell inh)
COc1cc([C@@H](O)CN)ccc1O	none (no result: HPGD block, IMPase Li cell, PNC inhibitor)
O=C1C=CC(=O)C(Cl)=C1	15-hLO-2 inh 11µM, 12-hLO inh inconclusive, HPGD block 1µM (no result: PNC inhibitor, IMPase cell inh)
Cc1noc(NS(=O)(=O)c2ccc(NC(=O)CCCOc3ccc(Cl)cc3Cl)cc2)c1C	HPGD block 25µM (no result: 15-hLO-2 inh)
CCCCCCCC(=O)NC(Oc1ccccc1[N+](=O)[O-])C(Cl)(Cl)Cl (stereo unspecified)	HPGD block 10µM
CN(C)c1ccc(/C=C2/C(=O)NC(=O)N(CCc3ccc(F)cc3)C2=O)cc1	HPGD block 10µM (no result: 15-hLO-2 inh, IMPase cell inh)
C=C(C)CSc1nc2ncc(Cl)cc2[nH]1	HPGD block 13µM
CC(O)(CS(=O)(=O)c1ccccc1)C(=O)Nc1cccc(C(F)(F)F)c1 (stereo unspecified)	HPGD block 0.0018µM
NNc1nncn1N	none (no result: PNC inhibitor, IMPase cell inh)
CC(=NCCCO)c1c(O)n(Cc2ccccc2)c(=O)[nH]c1=O	HPGD block inconclusive, PNC inhibitor inconclusive, IMPase cell inh inconclusive (no result: 15-hLO-2 inh)
C[C@@H]1O[C@@H](O[C@H]2C[C@@H](O)[C@]3(CO)[C@@H]4[C@@H](O)C[C@]5(C)[C@H]([C@@H]6COC(=O)C6)CC[C@@]5(O)[C@H]4CC[C@@]3(O)C2)[C@H](O)[C@H](O)[C@@H]1O	none (no result: HPGD block, IMPase Li cell, PNC inhibitor)
CN1CCN(c2ccc3nc(-c4ccc5nc(-c6ccc(O)cc6)[nH]c5c4)[nH]c3c2)CC1	HPGD block inconclusive (no result: PNC inhibitor, IMPase cell inh)
C=C(c1ccccc1)P(=O)(O)O	PNC inhibitor -113 (no result: 15-hLO-2 inh, IMPase cell inh)
COc1cc2c(cc1OC)[C@]13CC[N@+]4(C)CC5=CCO[C@H]6CC(=O)N2[C@@H]1[C@@H]6[C@@H]5C[C@]34O	none (no result: HPGD block, IMPase Li cell, PNC inhibitor, IMPase cell inh)
CCOC(=O)c1c(C)n(CCN2CCN(C)CC2)c2ccc(OC)cc12	IMPase cell inh inconclusive
